The list is not random: actives were taken first. Their share in the collection is about 19%.
TDP1 cell CPT: growth inhibition of DT40 Tdp1-/-;hTDP1 cells with camptothecin (screen for TDP1 inhibitors) | chicken DT40 Tdp1-/-;hTDP1 cells + 20 nM CPT, ATP luminescence, 48 h | Potency, µM (series often up to 46.2 µM), for the others: at the top dose activity change, negative = growth inhibition, actives largely listed as inhibitors | actives 12% (n = 420,000); also: potency is read from the fitted curve at half-maximal effect; nearly all actives have a fitted effect of over 55% in size
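Chicken DT40 Tdp1-/- cells complemented with human TDP1, 400 cells/well, exposed to compounds plus 20 nM camptothecin for at least 48 h at 37 C; viability read as ATP content by CellTiter-Glo luminescence.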
HT1080-NT tox: kills 2HG-producing HT-1080-NT fibrosarcoma cells; actives 1.6% (n = 360,000); Potency, µM (highest dose often 46.1 µM), without a hit: at the top dose activity, negative = less viability, usual class: cytotoxic; HT-1080-NT fibrosarcoma viability, CellTiter-Glo ATP luminescence, 48 h;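 also: NT is the 2HG producing partner of a matched IDH1 knockdown line; potency is read from the fitted curve at half-maximal effect; 0% = DMSO-treated cells and -100% = media-only wells without cells; nearly all actives have a fitted effect of over 55% in size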
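A 48-hour cytotoxicity screen used HT-1080-NT cells plated 2 hours before compound delivery. ATP-based CellTiter-Glo luminescence measured viability, normalized to DMSO and no-cell controls.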
uPA generation: blocks generation of uPA at the cell surface. cell surface uPA generation assay, qHTS. Potency, µM (series often up to 38.3 µM), for the others: at the highest dose activity change, negative = inhibition, hits mostly inhibitors. actives 0.31% (n = 330,000); active = well fitted inhibition curve with a large enough effect; inconclusive = small, poorly fitted or top-dose-only effect; inactive = no such curve, though single readings can be large or run the other way; tested in mouse RAW 264.7 cells; also: potency is read from the fitted curve at half-maximal effect; nearly all actives have a fitted effect of over 55% in size
DT40 TDP1 no CPT: qHTS for Inhibitors of human tyrosyl-DNA phosphodiesterase 1 (TDP1): qHTS in cells in absence of CPT; DT40 Tdp1-/- hTDP1 cells, no CPT, ATP luminescence, 48 h; Potency, µM (highest dose often 46.2 µM), for the others: top-dose activity change, negative = growth inhibition, actives largely listed as inhibitors; actives 15% (n = 420,000); AID 686978, 2013; also: potency is read from the fitted curve at half-maximal effect; nearly all actives have a fitted effect of over 55% in size
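Growth of hTDP1-complemented DT40 Tdp1-knockout cells is measured by ATP luminescence after at least 48 hr compound exposure at 37 °C, with DMSO substituting for the 20 nM CPT used in the parallel screen.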
IL-1B inflam inh: inhibitors of inflammasome signaling (IL-1 beta secretion); THP-1 LPS/ATP IL-1B secretion, AlphaLISA, 16 h; active compounds read low; activity change, % at 57.5 µM; actives 4.7% (n = 360,000); in the data active = activity change below about -50%; inconclusive = mostly about -30% to -49%
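THP-1 cells pretreated 1 hr with compounds (up to 57.5 uM final), then stimulated with LPS (250 ng/mL final) plus ATP (1.25 mM final); secreted IL-1B measured by AlphaLISA after 16 hr, decreased signal indicating inhibition.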
HT1080 IDH1KD tx: HT-1080 IDH1 knockdown cell toxicity (counter line). HT-1080 IDH1 knockdown viability, ATP luminescence, 48 h. Potency, µM (top dose mostly 46.1 µM), for inactives: at the highest dose activity, negative = toxicity, usual class: cytotoxic. actives 2% (n = 360,000). AID 686971;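 also: potency is read from the fitted curve at half-maximal effect; 0% = DMSO wells and -100% = cell-free medium wells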
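HT-1080-IDH1KD cells (IDH1 knocked down), 750/well in RPMI with 5% FBS, treated with compound 48 h at 37 degrees C. Viability by CellTiter-Glo luminescence, normalised to DMSO and no-cell wells; concentration-response curves classed.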
An asterisk follows results filed as active; ? = inconclusive; . = not tested or not shown; [ ] = remark or other dose. Unless noted, calls follow the shape of the dose curve; as a rule, active = well fitted curve in the direction sought with a large enough effect; inconclusive = small, poorly fitted or top-dose-only effect, or another doubt; inactive = no such curve, though single readings can be large; an effect the other way counts as inactive or inconclusive. Unless noted, % is scaled to controls: 0 for no effect and ±100 for the full control effect.

SMILES	TDP1 cell CPT	HT1080-NT tox	uPA generation	DT40 TDP1 no CPT	IL-1B inflam inh	HT1080 IDH1KD tx
COc1ccc(-n2nc(C(=O)Nc3ccc(Cl)cn3)c3c4ccccc4n(C)c3c2=O)cc1Cl	10%	.	.	-1%	.	.
Cc1ccccc1N1C(=O)c2sc3nc4c(c(=O)n3c2C1=O)CCC4	5.8µM*	?	0%	18µM*	-15	?
COc1ccc(NC(=O)[C@@H]2CC=C[C@@H]3CCN(C4CC4)C(=O)[C@@H]32)cc1	-6%	.	.	0%	.	.
O=C(CNc1cc(S(=O)(=O)N2CCCC2)ccc1OCC(F)(F)F)Nc1ccc(SC(F)F)cc1	1.8µM*	-27%	-18%	3.7µM*	-68*	-27%
CC(C)(C)c1ccc(/C=C(\C#N)C(=O)NC2CC2)cc1	3%	?	2%	?	.	?
COc1cc(OC)c2c(-c3cccc(-c4ccoc4)c3)cc(=O)oc2c1	?	?	10µM*	?	69	?
COc1ccc(N2CCN(C(=O)CCC(=O)c3cc(C)sc3C)CC2)cc1	?	0%	-2%	16µM*	-27	5%
O=c1cnn([C@@H]2O[C@H](CO)[C@@H](O)[C@H]2O)c(=O)[nH]1	12µM*	-18%	?	2.3µM*	49	?
CCC(=O)N1CCc2cc(S(=O)(=O)NC(CC(C)C)C(=O)Nc3cc(C)ccc3OC)ccc21 (configuration not stated)	18µM*	.	.	?	.	.
O=C(COC(=O)Cc1c(F)cccc1Cl)NCc1ccc2c(c1)OCO2	7%	8%	-11%	3%	7	9%
CCc1ccc(C2C(C(=O)Nc3ccccc3C)=C(C)Nc3nc(SCc4cccc(OC)c4)nn32)cc1 (configuration not stated)	-5%	.	.	-19%	.	.
COc1ccc(COC(=O)CCS(=O)(=O)c2ccc(C)cc2)cc1	3%	0%	3%	4%	37	0%
Cc1ccc(-n2nnnc2-c2ccccc2Br)cc1	-12%	5%	0%	-24%	-5	-9%
CC1(C)CC(NC(=O)c2cccc(S(=O)(=O)N(Cc3ccccc3)c3ccccc3)c2)CC(C)(C)N1	?	-3%	-4%	?	-81*	-2%
Cn1c(NC(=S)Nc2ccccc2)nc2ccccc21	1.6µM*	0%	-11%	1.6µM*	-2	-10%
Cc1ccc(C)c(S(=O)(=O)N2CCN(C(=O)Cc3ccccc3)CC2)c1	-10%	-4%	-3%	?	-13	-15%
O=[N+]([O-])c1cc(S(=O)(=O)C(F)(F)F)ccc1N1CCN(c2ccccc2)CC1	?	-5%	-9%	16µM*	?	-5%
COCCN(C(=O)COC(=O)CCCOc1ccccc1)c1c(N)n(Cc2ccccc2)c(=O)[nH]c1=O	-5%	0%	1%	?	9	7%
N#CCC(=O)N/N=C/c1cc(-c2ccccc2)n(-c2ccc(Cl)cc2)c1-c1ccccc1	?	?	-5%	?	29	21µM*
Cc1ccc(NC(=O)C2CCN(S(=O)(=O)c3cccc4nsnc34)CC2)cc1	-13%	.	.	?	.	.
C[C@@H]1CNC(=O)c2c(C(=O)N[C@H](C)c3ccccc3)ncn21	15%	4%	.	-16%	22	3%
CC1CN(C(=O)N2CCC(C(=O)NCc3ccccc3F)CC2)c2cc(Cl)ccc2O1 (configuration not stated)	21µM*	.	.	15µM*	.	.
CCc1ccc(CN(C)C(=O)c2cc(COc3cccc4cnccc34)on2)cc1	9.2µM*	?	?	6.5µM*	-6	15µM*
COc1ccccc1NC(=O)c1oc2ccccc2c1NC(=O)COc1cccc(C)c1	-9%	.	.	1%	.	.
O=C(Nc1ccc(NC(=O)c2ccccc2)c2ccccc12)c1ccccc1	-11%	?	.	-7%	-8	-16%
SMILES	TDP1 cell CPT	HT1080-NT tox	uPA generation	DT40 TDP1 no CPT	IL-1B inflam inh	HT1080 IDH1KD tx
Nc1ccc(CCNc2ncnc3c2ncn3[C@@H]2O[C@H](CO)[C@@H](O)[C@H]2O)cc1	2%	-5%	-4%	?	-12	-4%
C=CC[C@@H](CC(=O)NCCO)C(=O)N[C@H](COC(=O)[C@@H](CC=C)Cc1ccc(F)cc1)Cc1c[nH]c2ccccc12	?	0%	-17%	?	-11	-1%
COC(=O)C1CCN(Cc2ccc3c(c2)CN(C(=O)C2Cc4ccccc4O2)CCO3)CC1 (configuration not stated)	17%[9.04 µM]	.	.	-14%	.	.
CCn1c(C)c(C)c2cc(C(=O)N3CCN(c4ccccc4)CC3)ccc21	18µM*	0%	1%	?	7	-10%
Cc1coc2cc3oc(=O)c(CC(=O)NCc4ccccc4)c(C)c3cc12	5.8µM*	.	.	5.2µM*	.	.
Cc1nn(-c2ccccc2)c(-n2cccc2)c1C(=O)N1CCN(c2ccccc2)CC1	?	.	.	23µM*	.	.
O=C1c2cccc3cccc(c23)C(=O)N1CCO	2%	0%	.	-11%	-9	4%
CC(C)(C)c1ccc(S(=O)(=O)N2CCCCC2C(=O)NCc2ccccn2)cc1 (configuration not stated)	23µM*	3%	-5%	?	23	5%
O=C(NCCSCc1ccc(Cl)cc1)C1CCN(S(=O)(=O)Cc2ccccc2)CC1	-27%	.	.	-12%	.	.
CC1=C(C(=O)OCc2ccccc2)C(c2ccc3c(c2)OCO3)NC(=O)N1CCCC(=O)O (configuration not stated)	?	-2%	0%	0.15µM*	49	0%
Cc1ccn2c(Nc3ccccc3)c(-c3ccccn3)nc2c1	4.6µM*	-22%	-4%	2.6µM*	98	?
Cc1ccc2nc3c(c(Nc4ccccc4)c2c1)CCC3	?	?	-6%	?	.	?
COc1ccccc1CNC(=O)CC(c1ccc(F)cc1)N1Cc2ccccc2C1=O (configuration not stated)	?	.	.	23µM*	.	.
COCCN1C(=O)c2[nH]nc(-c3ccccc3O)c2C1c1ccc(Cl)c(Cl)c1 (configuration not stated)	18µM*	.	.	9.2µM*	.	.
Cn1c(-c2c(N)n(CCc3ccccc3)c3nc4ccccc4nc23)nc2ccccc21	26µM*	-1%[9.24 µM]	.	21µM*	-8	?

Assay outcomes deposited in PubChem by National Center for Advancing Translational Sciences (NCATS).
